CRFBP-R2 block: blocks CRF-induced signaling of the CRF-BP/CRF-R2 complex. HEK293 CRF-R2/CRF-BP, CRF-induced calcium fluorescence. inhibition, % at 11.8 µM. actives 0.59% (n = 350,000). AID 588475;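 active = inhibition of the ligand-induced calcium signal above about 50% at the single tested concentration, limit read from the data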
CRFBP-R2 agonist: agonists of human CRF-binding protein/CRF-R2 receptor complex; HEK293 CRF-R2/CRF-BP, calcium dye fluorescence (FLIPR); percent of saturating CRF peptide response; activation, % at 13.2 µM; actives 0.46% (n = 350,000);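 active = activation of at least 50%, plus an integration ratio under a set limit after plate pattern correction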;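 note: plate controls were neutral control wells without compound for no effect and CRF at EC100 for full effect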
MEKK3 PB1 HTS: raises or lowers MEK5 binding to the human MEKK3 PB1 domain; bead-based flow cytometry, Alexa488-MEK5 binding to MEKK3; actives lie on both sides; 0 = blocked by unlabeled MEK5, 100 = vehicle; binding response (% of control), % at 10 µM; AID 1529; actives 1.4% (n = 290,000); Q99759;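 active = binding response more than 3 SD above or below the average of its plate-row segment, actives on both sides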;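 note: Alexa488 bead fluorescence after subtracting the streptavidin-only scavenger bead signal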
Target sequence (Q99759 whole entry, looked up, the tested form may be a part): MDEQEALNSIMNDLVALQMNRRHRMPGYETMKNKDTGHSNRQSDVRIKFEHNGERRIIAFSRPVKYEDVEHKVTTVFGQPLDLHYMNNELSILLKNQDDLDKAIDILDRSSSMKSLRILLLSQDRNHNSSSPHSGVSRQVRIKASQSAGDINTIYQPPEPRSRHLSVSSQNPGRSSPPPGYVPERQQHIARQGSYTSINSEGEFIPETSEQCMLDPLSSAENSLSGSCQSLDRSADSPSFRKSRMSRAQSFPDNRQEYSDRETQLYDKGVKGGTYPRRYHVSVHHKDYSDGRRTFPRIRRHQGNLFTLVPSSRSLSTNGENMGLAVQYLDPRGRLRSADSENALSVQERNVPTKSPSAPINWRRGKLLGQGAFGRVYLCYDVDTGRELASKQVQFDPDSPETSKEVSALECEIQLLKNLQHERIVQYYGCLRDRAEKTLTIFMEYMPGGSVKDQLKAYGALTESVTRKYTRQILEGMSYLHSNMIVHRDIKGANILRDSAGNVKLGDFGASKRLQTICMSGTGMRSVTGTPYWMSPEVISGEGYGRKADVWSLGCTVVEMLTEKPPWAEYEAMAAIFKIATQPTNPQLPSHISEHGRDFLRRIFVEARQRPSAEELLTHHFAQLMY
ABCB6 inh 2: blocks the human ABCB6 transporter | actives 0.19% (n = 360,000) | Q9NP58 | fluorescence ratio to DMSO, % at 10 µM | K562-ABCB6 porphyrin accumulation, flow cytometry, 1 h; stronger effect = lower value;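 active = fluorescence ratio to DMSO below 75%, the collection mean minus 3 SD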;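 note: signal is porphyrin accumulated inside mitochondria; 100% equals median channel fluorescence of DMSO control wells; lower ratio means ABCB6 inhibition with less porphyrin fluorescence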
MEKK2mut PB1 HTS: signal of MEK5 binding to mutant human MEKK2 PB1 domain. bead flow cytometry, Alexa488-MEK5 binding to MEKK2 mutant. percent response, % at 10 µM. actives 0.35% (n = 290,000). AID 1530; in the data active = percent response above about 24%, passing the limit was not always enough
MEKK2wt PB1 HTS: raises or lowers MEK5 binding to wildtype human MEKK2 PB1 domain; bead flow cytometry, Alexa488-MEK5 binding to MEKK2 WT; actives lie on both sides; AID 1531; actives 1.1% (n = 290,000); binding response (% of control), % at 10 µM; in the data active = binding response below about 67% or above about 130%
MEKK2wt confirm: raises or lowers MEK5 binding to wildtype human MEKK2, retest; shares compounds with MEKK3 PB1 HTS; AID 1892; bead flow cytometry, Alexa488-MEK5 binding to MEKK2 WT; actives lie on both sides; binding response (% of control), % at 10 µM; actives 2.4% (n = 5,900); in the data active = binding response below about 16% or above about 210%; inactive = in between
MEKK2mut confirm: signal of MEK5 binding to mutant human MEKK2, retest; shares compounds with MEKK3 PB1 HTS; percent response, % at 10 µM; AID 1893; actives 2% (n = 5,900); bead flow cytometry, Alexa488-MEK5 binding to MEKK2 mutant; in the data active = percent response mostly above about 71%, no sharp cut-off; inactive = mostly below about 38%;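 note: higher means compound restores mutant binding toward wildtype level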
MEKK3-MEK5 inh: confirmation of inhibitors of MEK5 binding to human MEKK3. shares compounds with MEKK3 PB1 HTS. AID 1894. actives 1.8% (n = 5,900). binding response (% of control), % at 10 µM. bead flow cytometry, Alexa488-MEK5 binding to MEKK3; stronger effect = lower value;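 active = binding response below 72% of control, or above a set upper limit, though filed actives all read lower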;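 note: 100% = DMSO only wells and 0% = binding blocked by excess unlabeled MEK5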
The depositor's hits bear a star; nt = no result shown; [ ] = dose if it differs, or a comment. Hits are enriched below; roughly 2.9% of the tested compounds scored in any of these assays.

SMILES | CRFBP-R2 block | CRFBP-R2 agonist | MEKK3 PB1 HTS | ABCB6 inh 2 | MEKK2mut PB1 HTS | MEKK2wt PB1 HTS | MEKK2wt confirm | MEKK2mut confirm | MEKK3-MEK5 inh
Cn1c(=O)[nH]c(=O)c2c1nc(SCC(=O)O)n2Cc1ccccc1 | 4.1 | -1.5 | 102.0 | 98.0 | 27.0* | 105.0 | 106.0 | 4.0 | 104.0
COc1cc(/C=N/N2CCOCC2)ccc1OC(=O)c1ccco1 | -4.8 | -1.1 | 49.0*[inhibitor] | 102.0 | -17.0 | 52.0 | 95.0 | -7.0 | 98.0
Clc1ccc(-c2nc3cc(CN4CCCCC4)ccc3o2)cc1 | -18.4 | 4.7 | 103.0 | 95.0 | 5.0 | 112.0 | nt | nt | nt
Oc1ccccc1CN1CCCN(Cc2ccccc2O)C1 | -5.1 | -0.3 | 124.0* | 91.0 | 7.0 | 111.0 | 107.0 | 3.0 | 101.0
Cn1c(=O)c(/C=C/c2ccc(F)cc2)nc2ccccc21 | -0.2 | 4.5 | 81.0 | 100.0 | -10.0 | 55.0*[inhibitor] | 78.0 | -7.0 | 97.0
Cc1cnc(C(=O)Oc2ccc(-c3ccccc3)cc2)cn1 | -1.2 | 0.6 | 100.0 | 148.0 | 7.0 | 104.0 | nt | nt | nt
COc1ccc(/C=C(/NC(=O)c2ccccc2)C(=O)N/N=C/c2sccc2C)cc1 | 6.2 | 0.2 | 133.0* | 109.0 | 1.0 | 105.0 | 94.0 | -6.0 | 98.0
O=C(COC(=O)C1CCN(c2ccc(C(F)(F)F)cn2)CC1)NCc1ccc(F)cc1 | 14.9 | 0.1 | nt | 96.0 | nt | nt | nt | nt | nt
N#Cc1ccsc1NC(=O)c1ccc2ncsc2c1 | -10.4 | -0.9 | nt | 96.0 | nt | nt | nt | nt | nt
O=C(O)c1cccc(C(=O)O)c1Br | -1.6 | -1.3 | 109.0 | 94.0 | 11.0 | 152.0* | 104.0 | 6.0 | 98.0
CCOc1ccc(Cl)cc1CSc1ncn[nH]1 | 37.7 | 0.2 | 1.0*[inhibitor] | 101.0 | -31.0 | 1.0*[inhibitor] | 96.0 | -15.0 | 88.0
CCOc1ccc(C(C#N)N2CCOCC2)cc1OC (stereo not given) | 13.0 | 0.3 | 2.0*[inhibitor] | 97.0 | -21.0 | 2.0*[inhibitor] | 103.0 | -2.0 | 104.0
O=C1CC(c2ccccc2)CC(O)=C1C=NCCCN1CCOCC1 (stereo not given) | 12.3 | -1.7 | 81.0*[inhibitor] | 96.0 | -11.0 | 89.0 | 100.0 | -7.0 | 103.0
O=C(NC(=S)Nc1ccc2[nH]c(=O)[nH]c2c1)c1ccccc1F | -2.8 | 0.1 | 101.0 | 98.0 | 2.0 | 105.0 | nt | nt | nt
CCn1c(SCC(=O)NCC(=O)Nc2ccc(F)cc2)nnc1-c1cccs1 | -13.4 | 0.5 | 0.0*[inhibitor] | 100.0 | -21.0 | -4.0*[inhibitor] | 109.0 | 9.0 | 105.0
CN(C)c1ccc(C(CN)c2c[nH]c3ccccc23)cc1 (stereo not given) | -28.1 | -0.4 | 69.0*[inhibitor] | 106.0 | 0.0 | 110.0 | 131.0 | 18.0 | 97.0
CC(=O)c1ccc(NC(=O)C(C)O/N=C(\N)c2ccccc2)cc1 (stereo not given) | -2.8 | -3.3 | nt | 97.0 | nt | nt | nt | nt | nt
COC(=O)C1CCC(C)(C(=O)Nc2ccccc2)C1(C)C (stereo not given) | -3.2 | 0.0 | 3.0*[inhibitor] | 103.0 | -20.0 | 3.0*[inhibitor] | 102.0 | 3.0 | 100.0
Cc1ccc(C(=O)NNC(=O)c2cc(C)nc3ccccc23)cc1 | -2.9 | 1.0 | nt | 99.0 | nt | nt | nt | nt | nt
CCCCN(CC)CCNC(=O)c1cc2c(-c3ccc(Cl)cc3)nn(C)c2s1 | -12.9 | -1.0 | 109.0 | 97.0 | 47.0* | 198.0* | 201.0 | 98.0* | 115.0
CC(C)(C)C(=O)Nc1sc(-c2ccccc2)cc1C(=O)O | 15.8 | 0.6 | 101.0 | 95.0 | 0.0 | 102.0 | nt | nt | nt
S=C(NCCCN1CCOCC1)N1CCN(c2nc(-c3ccc(Cl)cc3)cs2)CC1 | 20.5 | -0.6 | 109.0 | 95.0 | 47.0 | 163.0* | 169.0 | 43.0 | 112.0
COC(=O)c1ccc(OC(=O)c2cccnc2)cc1 | 1.5 | 5.0 | 128.0* | 101.0 | 0.0 | 106.0 | 97.0 | -7.0 | 95.0
COc1ccccc1CC1CC(=O)N(c2ccc([N+](=O)[O-])cc2)C1=O (stereo not given) | -6.7 | 0.5 | nt | 95.0 | nt | nt | nt | nt | nt
COc1ccccc1NS(=O)(=O)c1cn(C)cn1 | 5.1 | 1.3 | 98.0 | 106.0 | 1.0 | 106.0 | nt | nt | nt
SMILES | CRFBP-R2 block | CRFBP-R2 agonist | MEKK3 PB1 HTS | ABCB6 inh 2 | MEKK2mut PB1 HTS | MEKK2wt PB1 HTS | MEKK2wt confirm | MEKK2mut confirm | MEKK3-MEK5 inh
Cc1cc(C)cc(NC(=S)NCc2cccnc2)c1 | -7.2 | 1.2 | 142.0* | 100.0 | 0.0 | 109.0 | 101.0 | 0.0 | 99.0
Cn1cnnc1SCC(=O)Nc1ccc(S(N)(=O)=O)cc1 | -4.6 | 0.6 | 107.0 | 98.0 | 10.0 | 111.0 | nt | nt | nt
COc1cc(C(=O)Nc2ccc3c(c2)C(=O)c2ccccc2C3=O)cc(OC)c1OC | -1.1 | -1.2 | 92.0 | 99.0 | 6.0 | 104.0 | nt | nt | nt
Cc1cccc(C(=O)OC(C)C(=O)NCC2CCCCC2)c1O (stereo not given) | -13.0 | 0.7 | nt | 94.0 | nt | nt | nt | nt | nt
Cc1ccc(C2=NN(CC(=O)NCc3cccnc3)C(=O)CC2)cc1 | nt | nt | 140.0* | nt | 1.0 | 110.0 | 104.0 | 8.0 | 105.0
CC(=O)OCCNc1cc(SCc2ccco2)c2nonc2c1[N+](=O)[O-] | 6.2 | 3.1 | 146.0* | 107.0 | 1.0 | 113.0 | 107.0 | 6.0 | 106.0
CCOC(=O)c1c(NC(=O)C[n+]2ccc(Cc3ccccc3)cc2)sc(C)c1C | 46.8 | -5.0 | 94.0 | 100.0 | 11.0 | 138.0* | 191.0 | 53.0 | 111.0
Cc1nc(CS(=O)(=O)c2ccc(Cl)cc2)sc1C(=O)O | 8.4 | -1.4 | 129.0* | 95.0 | 23.0 | 129.0 | 101.0 | -4.0 | 101.0
CC(=O)c1ccccc1NC(=O)COC(=O)Cc1cccc(C(F)(F)F)c1 | -8.8 | 1.6 | nt | 92.0 | nt | nt | nt | nt | nt
CCc1cccc(C)c1NC(=S)NCc1ccc2c(c1)cc(C)n2C | 10.7 | -3.1 | 84.0 | 102.0 | -3.0 | 72.0*[inhibitor] | 104.0 | 5.0 | 105.0
CC(C)=CC(=O)N1CCCC(N2CCN(c3ccccc3C)CC2)C1 (stereo not given) | 4.2 | -1.4 | 104.0 | 101.0 | 5.0 | 106.0 | nt | nt | nt
CC(=O)Nc1cccc(NC(=O)Cc2ccc3ccccc3c2)c1 | 13.1 | -0.6 | 104.0 | 89.0 | 1.0 | 106.0 | nt | nt | nt
